A selection: hits, their analogues and other compounds. The true share with any hit is near 3.4%.
Tau fibril ThT: blocks human tau fibril formation measured by thioflavin T | P10636 | recombinant tau K18 P301L, heparin-induced fibrillization, ThT fluorescence | Potency, µM (doses to about 57.4 µM), hits mostly inhibitors | actives 2.1% (n = 270,000); also: nearly all actives have a fitted effect of over 55% in size
Target sequence (P10636 561-689 P618L limits assumed): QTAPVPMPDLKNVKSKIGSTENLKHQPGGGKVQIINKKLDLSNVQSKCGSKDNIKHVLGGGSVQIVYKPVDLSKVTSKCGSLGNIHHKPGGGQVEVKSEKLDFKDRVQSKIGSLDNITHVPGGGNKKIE
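Heparin-induced (20 uM) aggregation of recombinant human K18 P301L tau, 15 uM unlabeled with 0.24 uM labeled, pH 7 acetate buffer, 6 hr at 37 C with compound. Fibrils quantified by 30 uM ThT fluorescence after 1 hr ambient incubation.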
RGS12 GoLoco inh: inhibitors of human Gai1-RGS12 GoLoco interaction (red fluorophore); P63096; Gai1:RGS12 GoLoco peptide FP, rhodamine, 10 min; Potency, µM (top dose mostly 61.6 µM), usual class: inhibitors; actives 0.44% (n = 230,000); active = well fitted inhibition curve with a large enough effect, not every such curve was filed as active; inactive = no such curve, though single readings can be large or run the other way; also: nearly all actives have a fitted effect of over 30% in size
Target sequence (P63096 whole entry, looked up): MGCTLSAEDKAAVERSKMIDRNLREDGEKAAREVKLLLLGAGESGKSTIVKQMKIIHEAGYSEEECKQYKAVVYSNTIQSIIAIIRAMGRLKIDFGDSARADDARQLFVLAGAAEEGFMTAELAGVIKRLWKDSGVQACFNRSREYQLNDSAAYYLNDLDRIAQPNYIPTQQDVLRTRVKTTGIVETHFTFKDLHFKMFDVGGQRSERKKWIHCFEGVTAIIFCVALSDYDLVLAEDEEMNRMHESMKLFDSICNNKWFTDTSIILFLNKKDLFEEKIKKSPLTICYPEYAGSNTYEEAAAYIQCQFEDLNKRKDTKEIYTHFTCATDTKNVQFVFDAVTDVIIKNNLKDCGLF
Tau FP inhib: tau fibrillization inhibition (FP); AID 1468; P10636; K18 P301L tau heparin fibrillization, Alexa594 FP, 6 h; Potency, µM (doses to about 57.7 µM), most hits filed as inhibitors; actives 0.39% (n = 280,000); also: nearly all actives have a fitted effect of over 55% in size
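Read-out: fluorescence polarization of Alexa 594-labeled tau (0.24 uM), 555 nm excitation, 632 nm emission. Mixtures held 15 uM unlabeled K18 P301L, compound and 20 uM heparin, pH 7 acetate buffer, incubated 6 hr at 37 C.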
KDM4E inh: blocks human JMJD2E demethylase activity; B2RXH2; JMJD2E catalytic domain, FDH-coupled NADH fluorescence (FDH is formaldehyde dehydrogenase); Potency, µM (series often up to 57.1 µM), most hits filed as inhibitors; actives 1.6% (n = 230,000); AID 2147; active = well fitted inhibition curve with a large enough effect, not every such curve was filed as active; inconclusive = small, poorly fitted or top-dose-only effect, or another doubt; inactive = no such curve, though single readings can be large or run the other way; also: nearly all actives have a fitted effect of over 50% in size
Tau fluor cs: counter-screen for tau fibril formation inhibitors; tau K18 P301L (four-repeat tau fragment) Alexa594 fluorescence, heparin fibrillization; actives 0.93% (n = 280,000); Potency, µM (doses to about 57.7 µM); also: nearly all actives have a fitted effect of over 55% in size
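Human K18 P301L tau (15 uM unlabeled plus 0.24 uM Alexa 594-labeled, final) in 100 mM sodium acetate pH 7 was mixed with compound and 20 uM heparin and incubated 6 hr at 37 C.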
Of the large screens only hits and unclear results are named; the others gave an inactive call; ! = not confirmed by another sample; [ ] = remark or other dose. Unless noted, calls follow the shape of the dose curve; as a rule, active = well fitted curve in the direction sought with a large enough effect; inconclusive = small, poorly fitted or top-dose-only effect, or another doubt; inactive = no such curve, though single readings can be large; an effect the other way counts as inactive or inconclusive.

C=CCc1cccc(/C=N/NC(=O)c2ccccc2OC)c1O	KDM4E inh 32µM
Cc1ccc2c(CC(=O)Nc3ccc(S(=O)(=O)N4CCCCC4C)cc3)coc2c1 (stereo not drawn)	Tau FP inhib inconclusive, Tau fluor cs inconclusive (no result: RGS12 GoLoco inh, KDM4E inh)
CC(=O)N(C)c1ccc(N=Nc2c(C)[nH]n(C(N)=S)c2=O)cc1	Tau fibril ThT inconclusive
COCCCNC(=O)CSc1nc(-c2ccc(OC)cc2)[nH]c1-c1ccc(OC)cc1	Tau fibril ThT inconclusive, Tau fluor cs inconclusive (no result: RGS12 GoLoco inh, KDM4E inh)
CCN1C(=O)c2ccccc2S(=O)(=O)c2ccc(C(=O)NCc3ccccc3)cc21	none (no result: RGS12 GoLoco inh, KDM4E inh)
CCc1ccccc1N(C)C(=O)c1cn(CC(C)C)c(=O)c2cc(OC)c(OC)cc12	none (no result: RGS12 GoLoco inh, KDM4E inh)
Cc1[nH]c2ccccc2c1/C=N/NC(=O)c1cccs1	Tau fibril ThT 11µM, Tau fluor cs 18µM[quencher]
N#CC1=C(N)SC(N)=C(C#N)C1c1ccnc2ccccc12	Tau fibril ThT 28µM, Tau FP inhib inconclusive, KDM4E inh inconclusive
COCCCNC(=O)c1oc2c(c1C)-c1nn(Cc3ccccc3Cl)cc1CC2	Tau fluor cs inconclusive (no result: RGS12 GoLoco inh, KDM4E inh)
O=C(COc1ccc(F)cc1)Nc1ccc(Cl)c(-c2nc3ccccc3[nH]2)c1	Tau FP inhib 28µM, Tau fluor cs inconclusive (no result: RGS12 GoLoco inh, KDM4E inh)
C/C(=N\NC(=O)C12CCC(C)(C(=O)O1)C2(C)C)c1ccccc1O (stereo not drawn)	KDM4E inh 8.9µM
O=C(N/N=C/c1c[nH]c2ccccc12)c1cc(-c2cccc3ccccc23)n[nH]1	Tau fibril ThT inconclusive, KDM4E inh inconclusive, Tau fluor cs 10µM[quencher]
COc1cccc2c(SCC(=O)N/N=C/c3ccc(O)cc3O)cc(C)nc12	Tau fibril ThT inconclusive, KDM4E inh 28µM
Cc1ccc(NC(=O)Nc2cn(CC(C)C)c(=O)c3ccccc23)cc1N(C)C	Tau fibril ThT inconclusive, Tau FP inhib inconclusive, Tau fluor cs 25µM[quencher] (no result: RGS12 GoLoco inh, KDM4E inh)
C=CCN1CCc2cc(O)c(O)cc2C(c2ccccc2)C1 (stereo not drawn)	KDM4E inh inconclusive
Oc1ccc(C=Nc2ccc3ncccc3c2)c(O)c1	Tau fibril ThT 6.3µM, Tau FP inhib inconclusive, KDM4E inh 4.5µM, Tau fluor cs inconclusive
CC(C)c1ccc(Nc2cc(C(=O)NCCCN(C)Cc3ccccc3)c3ccccc3n2)cc1	Tau fluor cs inconclusive (no result: RGS12 GoLoco inh, KDM4E inh)
Cc1nc(NC(=O)c2ccccc2)sc1-c1csc(Nc2ccc(Cl)cc2Cl)n1	Tau fibril ThT inconclusive, KDM4E inh inconclusive, Tau fluor cs inconclusive
COc1ccccc1NC(=O)c1c(-c2ccc(C)cc2)nnc2ccccc12	none (no result: RGS12 GoLoco inh, KDM4E inh)
CCc1ccc(NC(=O)c2cnn(-c3c(C)cccc3C)c2C2CCNCC2)cc1	none (no result: RGS12 GoLoco inh, KDM4E inh)
O=C1/C(=C\c2ccccn2)SC(=S)N1Nc1ncc(C(F)(F)F)cc1Cl	Tau fibril ThT 28µM, Tau FP inhib inconclusive
COc1ccc(C(=O)Oc2cc(-c3ccc(OC)c(OC)c3)cc(=O)c3c(C)oc(C)c23)cc1	Tau fibril ThT inconclusive (no result: RGS12 GoLoco inh, KDM4E inh)
O=C(Nc1cccc(-c2csc(Nc3ccc(Cl)cc3)n2)c1)c1cccc(C(F)(F)F)c1	Tau fibril ThT 13µM, Tau fluor cs 7.9µM[quencher]
Cc1nn(-c2ccccc2)c(N)c1-c1ccccc1	none
Cc1cccc(N=Nc2c(C)nn(-c3ccccc3)c2N)c1C	Tau fibril ThT 7.1µM, Tau fluor cs inconclusive
CC1=C(c2ccc(C)cc2)S(=O)(=O)NC1=NCCCN1CCN(c2ccccc2F)CC1	none (no result: RGS12 GoLoco inh, KDM4E inh)
Cc1cccc(NC(=O)Cn2nc(C)c3nn(-c4ccc(Cl)cc4)c(C)c3c2=O)c1C	none (no result: RGS12 GoLoco inh, KDM4E inh)
O=C(NCCc1ccccc1)c1cc(Sc2cccc(Cl)c2)nc2ccccc12	none (no result: RGS12 GoLoco inh, KDM4E inh)
O=C1C2=CC[C@H]3C(=O)N(C[C@@H]4CCCO4)C(=O)[C@@H]3[C@@H]2[C@H](O)[C@@H]2O[C@H]12	Tau fibril ThT 3.2µM, Tau FP inhib inconclusive (no result: RGS12 GoLoco inh, KDM4E inh)
CCCOc1ccc(C2c3c(-c4ccccc4O)n[nH]c3C(=O)N2CCCOCC)cc1OCC (stereo not drawn)	Tau fluor cs inconclusive (no result: RGS12 GoLoco inh, KDM4E inh)
